Source: PubChem BioAssay (several laboratories)
Only some compounds are listed: those with a hit (about 1.1% of all), similar ones and a draw of the others.
MazF activator – increases E. coli MazEF RNase cleavage of RNA. P0AE70. FAM/BHQ RNA-DNA oligo cleavage fluorescence, 5 h. activation, % at 20 µM. 350,000 tested, 0.32% active. AID 504720; in the data active means activation above about 50%
Target sequence (P0AE70 whole entry, looked up): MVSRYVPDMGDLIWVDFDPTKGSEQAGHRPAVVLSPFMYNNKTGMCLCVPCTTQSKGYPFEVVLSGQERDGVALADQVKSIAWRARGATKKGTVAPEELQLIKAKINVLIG
BioA inh – blocks M. tuberculosis BioA enzyme activity. purified M. tuberculosis BioA enzyme, plate reader. inhibition, % at 9.99 µM. 360,000 tested, 0.096% active. AID 602481; in the data active means inhibition above about 40%; inconclusive means no clear call, values can overlap the other calls
PfHsp40 rescue – compounds rescuing yeast from Plasmodium falciparum HSP40 toxicity. S. cerevisiae expressing PfHsp40, growth rescue, ATP luminescence. growth rescue, % at 12.5 µM. 340,000 tested, 0.68% active. AID 504582; in the data active means growth rescue above about 28%, passing the limit was not always enough; inconclusive means no clear call, values can overlap the other calls;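 further: yeast W303a lacking pdr1 and pdr3 grown in galactose medium; growth measured after three days at 30 °C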
Yp Topo-I inh – blocks Yersinia pestis topoisomerase I activity | activity, % at 10 µM | Y. pestis Topo-I cleavage product accumulation, plate reader | 360,000 tested, 0.064% active; in the data active means activity above about 50%, passing the limit was not always enough; inconclusive means no clear call, values can overlap the other calls
3CLpro inhibitor – SARS-CoV 3CLpro protease inhibition; P0C6X7; recombinant SARS-CoV 3CLpro, quenched FRET peptide cleavage; inhibition, % at 6 µM; 290,000 tested, 0.14% active; AID 1706; in the data active means inhibition above about 12%
BJeLR viability – BJeLR cell viability loss | inhibition, % (test concentration not listed) | 300,000 tested, 0.17% active | BJeLR (HRASV12) viability, CellTiter-Glo ATP luminescence, 48 h; in the data active means inhibition above about 50%; inconclusive means no clear call, values can overlap the other calls
Starred values were filed as active, the others as inactive; ? = inconclusive; / = not tested or not shown; + = active, no number.

SMILES	MazF activator	BioA inh	PfHsp40 rescue	Yp Topo-I inh	3CLpro inhibitor	BJeLR viability
Cc1cc(NC(=O)c2c(F)cccc2Cl)n(-c2nc3ccccc3[nH]2)n1	-5.8	-0.6	112.9*	-17.2	0.8	2.7
Cc1cc(C)c2c3c(c(-c4ccccc4)n2n1)c(=O)n(C)c(=O)n3C	7.2	-0.1	9.5	3.3	/	/
COc1ccc(/C=N/Nc2nnc(-c3ncc[nH]3)c3ccccc23)cc1	-1.8	0.9	0.2	-3.7	-3.3	-8.6
CNC[C@H]1Oc2cc(-c3ccncc3)ccc2S(=O)(=O)N([C@H](C)CO)C[C@@H]1C	/	-1.5	/	/	/	/
O=C1c2ccccc2NC(c2ccc([N+](=O)[O-])cc2)N1O (stereo not drawn)	5.0	2.7	36.9*	2.8	2.5	0.7
COc1ccc(Nc2nc(N)c(C(=O)c3ccc(F)cc3)s2)cc1	8.6	/	33.6*	-14.0	3.0	35.8
N#C/C(=C\c1cn(-c2ccccc2)nc1-c1cc2ccccc2o1)c1nc2ccccc2[nH]1	741.4*	-1.4	-0.8	2.6	1.9	16.6
O=Nc1c(O)n(Cc2ccc(Cl)c(Cl)c2)c2ccccc12	3.5	7.7	259.3*	1.0	1.6	-7.1
COc1ccc(-c2cc(-c3ccccc3)nc(SCC(=O)Nc3ncc(C)s3)c2C#N)cc1	-45.8	-0.1	0.4	6.0	-0.5	-2.0
Cc1ccc(C(=O)CN2/C(=C(\O)c3ccccc3)C(=O)c3ccccc3S2(=O)=O)c(C)c1	3.2	/	35.3*	2.9	7.5	-1.6
Cc1ccc(-c2ccc3c(c2)O[C@H](CN(C)C(=O)Nc2ccc(C(F)(F)F)cc2)[C@H](C)CN([C@@H](C)CO)S3(=O)=O)cc1	/	-5.4	/	/	/	/
Oc1ccc2ccccc2c1/C=N/Nc1nnc(-c2ncc[nH]2)c2ccccc12	64.7*	/	0.2	1.9	-2.9	28.1
C[C@@H]1CCCCO[C@H](CN(C)S(=O)(=O)c2ccc(Cl)cc2)[C@H](C)CN([C@@H](C)CO)C(=O)c2cc(NC(=O)C3CCCCC3)ccc2O1	/	-2.6	/	/	/	/
Cc1ccc(S(=O)(=O)Nc2ccc3c(c2)C(=O)N([C@H](C)CO)C[C@H](C)[C@H](CN(C)C(=O)c2ccccc2)OCCCC[C@H](C)O3)cc1	/	-0.1	/	/	/	/
COc1cccc(-c2ccc3n(c2=O)C[C@H]2[C@H](CO)[C@@H](C(=O)N(C)C)[C@@H]3N2Cc2cncnc2)c1	/	-1.6	/	/	/	/
COc1ccc(C(NC(N)=O)c2ccccc2)cc1 (stereo not drawn)	11.6	-0.5	72.9*	6.4	5.7	-4.5
CCCCCCN(C(=O)CCl)c1ccccc1	-2.0	-0.8	-1.5	4.6	1.2	18.8
Cc1cc(C)c(NC(=O)c2cc3c(nc4sccn43)s2)c(C)c1	-7.8	0.5	66.4*	-7.9	2.6	5.5
CN1C(=O)c2cc(NC(=O)Nc3ccccc3F)ccc2OC[C@@H]2O[C@H](CC(=O)O)CC[C@H]21	/	6.2	/	/	/	/
CCN(CC)c1ccc(C=Nc2ccc(C)cc2)c(O)c1	1.7	-1.6	-1.3	-0.5	-0.7	7.0
O=C1c2cccc3c(O)ccc(c23)C(=O)N1Cc1ccccc1	380.0*	-8.7	-0.3	-2.5	-4.5	-6.4
Cc1cccc(NC(=S)NNC(=O)c2cc3c(s2)CCC(C)C3)c1C (stereo not drawn)	-5.4	1.4	30.6*	4.8	10.4	3.4
COc1ccc(-c2ccc3c(c2)[C@H]2[C@H](CCN2C(=O)Cc2ccccc2)[C@H](CO)N3C)cc1	/	-1.5	/	/	/	/
COc1ccccc1C(=O)Nc1ccc2c(c1)OC[C@H](C)N(C)C[C@@H](C)[C@@H](OC)CN(C)C2=O	/	0.9	/	/	/	/
O=C(NC1CCCCC1)C(c1cccnc1)N(C(=O)CCl)c1cccc(Cl)c1 (stereo not drawn)	24.8	2.0	0.6	-7.3	2.8	88.8*
SMILES	MazF activator	BioA inh	PfHsp40 rescue	Yp Topo-I inh	3CLpro inhibitor	BJeLR viability
O=C(NC(=S)NCc1ccccc1)c1cccc(Cl)c1	2.1	0.7	28.9*	8.4	6.7	0.1
CN1CCN(C(=O)C[C@@H]2CC[C@H]3[C@@H](COC[C@@H](O)CN3C(=O)Nc3ccc(F)cc3)O2)CC1	/	-1.4	/	/	/	/
O=C(/C=C/c1ccc(F)cc1)NNC(=O)CCN1CCN(Cc2ccccc2)CC1	-8.5	/	-1.0	-14.7	3.5	55.2*
Cc1ccc(C2NC(=O)Cc3ccccc32)cc1 (stereo not drawn)	247.2*	/	-0.8	-4.3	0.1	-0.3
CCCN1C/C(=C/c2ccc3c(c2)OCO3)C(=O)/C(=C/c2ccc3c(c2)OCO3)C1	-5.5	-1.6	5.2	5.1	0.5	53.2*
COc1cccc(CSc2nc3ccccc3cc2C=O)c1	-11.4	0.2	0.7	4.4	10.7	57.8*
O=C(N/N=C/c1cn(-c2ccccc2)nc1-c1cc2ccccc2o1)c1ccncc1	-1.3	-1.6	179.9*	28.5	2.0	-5.7
CC(Sc1ccc(Cl)cc1)C(=O)NCC(c1ccco1)N1CCCCC1 (stereo not drawn)	-1.9	4.3	34.5*	10.8	/	2.6
COc1cccc(/C=C/C(=O)NNC(=O)CCN2CCN(Cc3ccccc3)CC2)c1	-2.3	-0.5	-1.7	6.6	-4.2	3.2
O=C(C[C@@H]1C=C[C@@H](NC(=O)Nc2ccc(F)cc2)[C@@H](CO)O1)NCc1cccc(F)c1	/	-2.9	/	/	/	/
Cc1cccc(C)c1-n1nnnc1SCC(=O)c1c(N)n(C2CC2)c(=O)[nH]c1=O	55.2*	-1.1	-1.9	2.7	/	/
CCNc1ccc(C(=O)OCC)cc1NC(=O)c1cc(S(=O)(=O)N2CCOCC2)ccc1C	4.1	0.2	112.8*	5.7	-3.9	-3.3
CC(C)(C)C(=O)Nc1nc(C2CCCN2S(=O)(=O)c2ccc(Cl)cc2)cs1 (stereo not drawn)	50.5*	/	0.9	-3.1	5.4	-1.3
CCOc1ccc(CC(=O)Nc2ccc(NC(=O)c3ccco3)cc2)cc1OCC	1.5	0.1	-0.2	10.7	2.6	81.6*
CC1=CC(C)(C)N(S(=O)(=O)c2ccc(F)cc2)c2ccccc21	-7.9	0.0	1.3	9.5	1.3	-1.2
COc1cc(-c2nc3ccccn3c2N)ccc1O	9.0	0.0	0.7	2.1	0.5	-6.6
CCOC(=O)C(CC)/C(C)=N\NC(=O)c1ccccc1O (stereo not drawn)	5.3	/	109.7*	-8.9	-0.8	-5.7
CC(C)NC(=O)N[C@H]1C=C[C@H](CC(=O)NCCCN(C)C)O[C@@H]1CO	/	2.8	/	/	/	/
Cc1ccc(OC(=O)CCC(=O)Oc2ccc(C)cc2C)c(C)c1	-3.0	-1.3	4.2	60.1*	/	/
Cc1cc(-c2ccccc2)c2c3c(c(-c4ccccc4)n2n1)c(=O)n(C)c(=O)n3C	+	-1.4	-1.4	1.0	-3.6	-1.5
CC(C)CNC(=S)NNC(=O)c1csc2c1CCC(C)C2 (stereo not drawn)	-2.5	-0.2	3.8	11.5	3.4	3.8
CCOC(=O)N1CCN(S(=O)(=O)c2ccc(C(=O)NNc3nc4ccc(Cl)cc4s3)cc2)CC1	5.2	-1.1	274.2*	25.8	0.2	17.8
